Source: PubChem BioAssay
Shown are actives, neighbours in structure and some others; about 3.6% of the full set was active somewhere.
OvCa metastasis = Primary qHTS assay for Inhibitors of ovarian cancer metastasis using an organotypic tumor microenvironment (TME) model. 46,000 tested, 0.1% active. SKOV3ip1-GFP adhesion/invasion on 3D omental model, fluorescence. Potency, µM (series often up to 45.8 µM), for inactives: at the top dose activity change, negative = inhibition, most hits filed as inhibitors;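 further: potency means the concentration at half of the fitted maximal effect; plate controls were DMSO wells for no effect and tomatine positive control wells for full effect; nearly all actives have a fitted effect of over 65% in size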
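qHTS, 4-pt dose (0.36-46 umol/L); SKOV3ip1-GFP, 1,200 cells/well, no FBS; primary omental fibroblast/mesothelial co-culture 48 h pre-grown; 2 h RT + 16 h 37 C; PBS wash, 4% PFA; GFP count 488/509 nm.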
pS6 MEF inh = Acumen qHTS Assay for Inhibitors of the mTORC1 Signaling Pathway in MEF (Tsc2-/-, p53-/-) Cells: Sytravon; Tsc2-/- p53-/- MEF, phospho-rpS6 immunofluorescence/PI, 24 h; Potency, µM (highest dose often 38.3 µM), for the others: top-dose activity change, negative = inhibition, most hits filed as inhibitors; 44,000 tested, 0.78% active;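 further: potency means the concentration at half of the fitted maximal effect; plate controls were DMSO for no effect and rapamycin for full effect; nearly all actives have a fitted effect of over 50% in size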
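Plate MEFs (Tsc2-/-, p53-/-, empty vector) in DMEM/10% FBS; after 24 h add compound, incubate 24 h at 37 degree Celsius; fix in PFA/TX-100, block, stain phospho-rpS6 and 10 uM PI; scan at 488 nm; report % positive cells.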
HTT-AS promoter = Primary qHTS for Identification of Small Molecule Activators of Huntingtin-Antisense Promoter Activity; 48,000 tested, 0.24% active; HEK293 HTT-AS promoter firefly luciferase reporter, 24 h; response scale: percent change from vehicle, -100% = no light; Potency, µM (highest dose often 57.5 µM), without a hit: at the highest dose activity change, positive = activation, actives largely listed as activators; further: potency means the concentration at half of the fitted maximal effect; nearly all actives have a fitted effect of over 55% in size
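Luminescence was read after Dual-Glo reagent and a 10 min room-temperature incubation. Values were normalized to vehicle (0% activity) and zero RLU (-100% activity). Reporter HEK293 cells had been exposed to compounds (up to 57.5 uM final) for 24 h.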
PMP22 txn prim = Cell-based coincidence reporter assay to measure PMP22 gene transcription in S16 Pmp22-F2sN cells - Primary screen | S16 Pmp22-F2sN Schwann cells, FLuc/NLuc coincidence luminescence, 24 h | 43,000 tested, 2% active | Potency, µM (titrated, usually from 57.5 µM), for the others: at the top dose activity change, negative = inhibition, usual class: inhibitors; active means clear falling dose curves in both reporters; inconclusive means both reporters move, but less clearly or upward; inactive means either reporter flat; the % is the NLuc reporter signal; further: potency means the concentration at half of the fitted maximal effect; on the % scale 0 is the no-effect control and ±100 the full control effect
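Rat S16 Pmp22-F2sN cells, 500-1,000/well in phenol red-free DMEM + 10% FBS, compound-treated 24 h (37C, 5% CO2). Luminescence: FLuc read, Stop&Glo added, NLuc read.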
S16 F2sN tox = Cell viability qHTS assay in S16 Pmp22-F2sN cells. S16 Pmp22-F2sN Schwann cells (luciferase reporters placed in the Pmp22 gene) viability, CellTiter-Glo, 24 h. Potency, µM (titrated, usually from 57.5 µM), inactives show top-dose activity change, negative = cytotoxicity, usual class: cytotoxic. 43,000 tested, 0.48% active. AID 1508642, 2021; further: potency means the concentration at half of the fitted maximal effect; on the % scale 0 is the no-effect control and ±100 the full control effect; nearly all actives have a fitted effect of over 65% in size
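Luminescence from CellTiter-Glo, read by CCD camera after a 15 min room-temperature incubation, served as the viability signal. Reporter Schwann cells (S16 Pmp22-F2sN) had been treated with pin-transferred compounds for 24 h at 37C.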
HTT prom inh = Primary qHTS for Identification of Small Molecule Inhibitors of Huntingtin Promoter Activity; HEK293 HTT promoter firefly luciferase reporter, 24 h; Potency, µM (series often up to 57.5 µM), inactives show at the highest dose activity change, negative = inhibition, most hits filed as inhibitors; 48,000 tested, 0.93% active; further: potency means the concentration at half of the fitted maximal effect; nearly all actives have a fitted effect of over 50% in size
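HEK293 cells carrying firefly luciferase reporters were seeded at 2,500 per well in Opti-MEM and cultured for 24 h. They were then treated with compounds at up to 57.5 uM final for 24 h at 37 degrees C before Dual-Glo luminescence readout.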
NLuc saturating = Biochemical NLuc saturation counterscreen for small molecule modulators of PMP22 gene expression - Nano-Glo assay | shares compounds with PMP22 txn prim | Secreted NLuc enzyme (filtered S16 cell medium), Nano-Glo luminescence | Potency, µM (titrated, usually from 57.5 µM), without a hit: at the top dose activity change, negative = inhibition, usual class: inhibitors | 690 tested, 4% active; further: potency means the concentration at half of the fitted maximal effect; on the % scale 0 is the no-effect control and ±100 the full control effect
NLuc Km ctr = Biochemical coelenterazine-based NLuc counterscreen for small molecule modulators of PMP22 gene expression - Km assay | AID 1508639, 2021 | 690 tested, 5% active | secreted NLuc enzyme, coelenterazine luminescence, Km conditions | Potency, µM (doses to about 57.5 µM), for inactives: at the highest dose activity change, negative = inhibition, actives largely listed as inhibitors | shares compounds with PMP22 txn prim; further: potency means the concentration at half of the fitted maximal effect; on the % scale 0 is the no-effect control and ±100 the full control effect
FLuc counter = Biochemical FLuc counterscreen for small molecule modulators of PMP22 gene expression. shares compounds with PMP22 txn prim. 690 tested, under 10 active. purified P. pyralis FLuc, luminescence, 10 min. Potency, µM (highest dose often 57.5 µM), for inactives: at the highest dose activity, negative = inhibition, hits mostly inhibitors; further: % of control where 0% means no effect
Target sequence (P08659 whole entry, looked up): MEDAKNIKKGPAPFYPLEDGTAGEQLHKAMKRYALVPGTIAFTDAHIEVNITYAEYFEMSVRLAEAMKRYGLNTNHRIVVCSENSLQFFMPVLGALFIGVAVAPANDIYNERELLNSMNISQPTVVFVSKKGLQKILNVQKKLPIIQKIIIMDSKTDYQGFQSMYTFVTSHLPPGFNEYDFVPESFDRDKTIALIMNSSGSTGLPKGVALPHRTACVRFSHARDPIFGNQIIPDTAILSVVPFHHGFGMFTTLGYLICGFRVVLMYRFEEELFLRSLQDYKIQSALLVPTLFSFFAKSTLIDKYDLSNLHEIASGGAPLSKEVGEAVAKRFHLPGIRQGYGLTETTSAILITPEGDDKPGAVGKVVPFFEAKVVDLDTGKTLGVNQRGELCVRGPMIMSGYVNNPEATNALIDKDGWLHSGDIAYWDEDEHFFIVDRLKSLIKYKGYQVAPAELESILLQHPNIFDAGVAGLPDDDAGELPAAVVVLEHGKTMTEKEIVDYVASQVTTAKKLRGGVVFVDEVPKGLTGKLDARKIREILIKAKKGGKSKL
S16 F2sN tox cnf = Cell viability qHTS assay in S16 Pmp22-F2sN cells - Confirmatory screen. S16 Schwann cells viability, CellTiter-Glo ATP luminescence, 24 h. 690 tested, 7% active. Potency, µM (series often up to 57.5 µM), for inactives: at the highest dose activity change, negative = viability loss, hits mostly cytotoxic. shares compounds with PMP22 txn prim. AID 1508641, 2021; further: potency means the concentration at half of the fitted maximal effect; on the % scale 0 is the no-effect control and ±100 the full control effect
PMP22 txn conf = Cell-based coincidence reporter assay to measure PMP22 gene transcription in S16 Pmp22-F2sN cells - Confirmatory screen; AID 1508646, 2021; 690 tested, 22% active; S16 Schwann cells Pmp22-F2sN, dual luciferase, 24 h; shares compounds with PMP22 txn prim; Potency, µM (highest dose often 57.5 µM), for the others: at the highest dose activity change, negative = inhibition, actives largely listed as inhibitors; active means clear falling dose curves in both reporters; inconclusive means both reporters move, but less clearly or upward; inactive means either reporter flat; the % is the FLuc reporter signal; further: potency means the concentration at half of the fitted maximal effect
* marks the source's active call; other numbers are inactive results; i = inactive; ? = inconclusive; / = not tested or not shown. Unless noted, the call rests on the fitted dose curve; in most records, active means well fitted curve in the direction sought with a large enough effect; inconclusive means small, poorly fitted or top-dose-only effect, or another doubt; inactive means no such curve, though single readings can be large; an effect the other way counts as inactive or inconclusive.

SMILES	OvCa metastasis	pS6 MEF inh	HTT-AS promoter	PMP22 txn prim	S16 F2sN tox	HTT prom inh	NLuc saturating	NLuc Km ctr	FLuc counter	S16 F2sN tox cnf	PMP22 txn conf
Cc1c(CCOc2ccc(C(=O)O)cc2)c2cc(Cl)ccc2n1C(c1ccccc1)c1ccccc1	-5.3%	/	-11.7%	/	/	-3.3%	/	/	/	/	/
CC(=O)N1c2c(cc(Br)cc2S(=O)(=O)Nc2ccc(OC(F)(F)F)cc2)CC1C (centres undefined)	14.8%	?	-62.6%	16µM*	-24.4%	25.1µM*	21.7µM*	1.53µM*	-5.3%	2.8%	-30.0%
CC(=O)OCC#CCSc1nnc(-c2cccc(Br)c2)o1	-7.0%	3.4%	6.5%	9.15µM*	10.2%	-1.9%	?	?	-12.1%	?	?
O=C(Nc1nnc(-c2ccco2)o1)c1cc(-c2ccccc2)nc2ccccc12	-1.5%	/	-10.8%	/	/	-10.0%	/	/	/	/	/
Cc1ccccc1CNC(=O)C1CCCN(c2nnc(-n3c(C)ccc3C)s2)C1 (centres undefined)	13.1%	-9.6%	-13.1%	15.6µM*	?	-13.2%	-10.1%	?	-0.2%	6.8%	-36.7%
COc1cc(C2c3c(oc4ccccc4c3=O)C(=O)N2Cc2ccccc2Cl)ccc1O (centres undefined)	9.6%	2.6%	-10.3%	11.5µM*	2.6%	-0.7%	-9.1%	-4.0%	3.8%	-7.8%	?
Cc1ccc(CSc2nnc(-n3c(=O)c(C#N)cc4c(=O)n5cccc(C)c5nc43)s2)cc1	-7.8%	-2.9%	-10.6%	?	3.2%	-17.2%	/	/	/	/	/
COc1ccc(-n2c(=O)c3c(c4cc(OC)ccc4n3C)n(CCC(C)C)c2=O)cc1	9.8%	1.1%	-16.6%	2.06µM*	8.4%	-13.1%	-18.1%	-1.9%	3.1%	8.6%	-21.3%
Cc1cccc(NC(=O)c2sc3nc4c(cc3c2N)CCCCCC4)c1C	-10.0%	?	-27.6%	?	16.7%	?	-7.0%	-2.0%	-7.3%	-0.3%	-39.8%
CCc1ccc(S(=O)(=O)c2nnn3c2nc(N(CC)Cc2ccccc2)c2cc(Cl)ccc23)cc1	0.5%	-3.4%	9.2%	6.7µM*	-10.8%	4.8%	-0.9%	1.9%	3.9%	4.9%	-13.9%
CN(C)c1ccc(C2Nc3ccc4ccccc4c3C3=C2C(=O)CC(C)(C)C3)cc1Br (centres undefined)	5.0%	/	-15.5%	/	/	-12.5%	/	/	/	/	/
Cc1ccc(C)c(Nc2nn3c(=O)c4ccc(C(=O)NCCc5ccccc5)cc4nc3s2)c1	i	1.4%	-3.0%	13.3µM*	16.8%	7.6%	?	-1.7%	-0.9%	19.3µM*	10.9µM*
Cc1oc(-c2ccc(Cl)cc2)nc1CN1CCCC(C(=O)NCCc2ccccc2)C1 (centres undefined)	2.2%	3.7%	-33.1%	18.9µM*	-13.0%	?	-9.6%	-15.4%	-19.9%	?	-29.3%
CCOc1cc(C2c3c(oc4ccccc4c3=O)C(=O)N2Cc2ccccc2Cl)ccc1O (centres undefined)	-8.1%	-5.9%	-17.6%	?	2.5%	-11.5%	/	/	/	/	/
COC(=O)c1ccc(NC(=O)CSc2nc(=O)n(Cc3ccco3)c3c2CCC3)cc1	-5.7%	-8.3%	-28.8%	8.29µM*	-11.0%	0.0%	?	?	-13.5%	-1.3%	-43.6%
Cc1ccc(CNc2oc(-c3ccc(COc4ccc(Cl)cc4)o3)nc2C#N)cc1	14.4%	?	-51.0%	?	-10.3%	?	/	/	/	/	/
O=C(NCCCN1CCN(c2ccc(F)cc2)CC1)Nc1ccc(Cl)cc1	i	?	-25.6%	?	?	-23.9%	/	/	/	/	/
Cc1cn2c(-c3cn[nH]c3)cnc2c(Nc2ccc(C(=O)N3CCNCC3)cc2F)n1	-11.9%	/	-27.6%	/	/	?	/	/	/	/	/
COc1ccc(CNC(=O)C2CCCN(c3nnc(C)c4c(C)n(-c5ccc(C)cc5)nc34)C2)cc1 (centres undefined)	-28.7%	-14.4%	-18.2%	17µM*	?	0.5%	?	?	-3.9%	?	?
Cc1cccc(NC(=O)C2CCCN(c3nnc(-n4c(C)ccc4C)s3)C2)c1C (centres undefined)	-21.2%	-3.1%	-15.9%	16µM*	-1.8%	-29.8%	?	-6.5%	-2.8%	0.9%	?
CCCn1c(=O)c2[nH]c(-c3cnn(Cc4cccc(C(F)(F)F)c4)c3)nc2n(CC)c1=O	2.9%	/	-0.4%	/	/	4.2%	/	/	/	/	/
